# Laboratory results published in the supplement of paper PMC4466140.
# B1: unnamed (peptide)
# chain: TPRLSLPRLPNKHHW
# B2: unnamed (peptide)
# chain: GRLRPKRIAPWHLIQ
# B3: unnamed (peptide)
# chain: RVTRKRPREPKSTND
# B4: unnamed (peptide)
# chain: RRASLFPRDPKRLRP
# Target: AgAbp1
# Experiment: SPOT peptide array binding signal intensity (averaged, normalized) (arbitrary units (background-subtracted, floor 0; scale differs between SH3 domains)); higher = stronger binding of the SH3 domain to the peptide
# Procedure, shortened: (§1)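 Binding signal refers to normalized, background-subtracted spot intensity averaged over replicates, expressed in arbitrary units that differ between domains. GST-fused SH3 domains from four yeast species were incubated at 10 μg/ml overnight at 4°C on cellulose membranes of synthetic 15-mer peptides with cysteines replaced by serines. Bound protein was detected with anti-GST antibody, an HRP anti-mouse secondary and luminol, and quantified with Genespotter.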
row,Binder,SPOT peptide array binding signal intensity
1,B1,88
2,B2,84.5
3,B3,86

# Target: AgBbc1
# Experiment: as above
# Procedure, shortened: as §1
row,Binder,SPOT peptide array binding signal intensity
1,B1,1.5
2,B2,22.8
3,B3,146

# Target: AgBem1-D1
# Experiment: as above
# Procedure, shortened: as §1
row,Binder,SPOT peptide array binding signal intensity
1,B1,≤ 0
2,B2,21
3,B3,322

# Target: AgBzz1-D1
# Experiment: as above
# Procedure, shortened: as §1
row,Binder,SPOT peptide array binding signal intensity
1,B1,12.5
2,B2,22
3,B3,18

# Target: AgBzz1-D2
# Experiment: as above
# Procedure, shortened: as §1
row,Binder,SPOT peptide array binding signal intensity
1,B1,23.5
2,B2,15.5
3,B3,31

# Target: AgCyk3
# Experiment: as above
# Procedure, shortened: as §1
row,Binder,SPOT peptide array binding signal intensity
1,B1,≤ 0
2,B2,4
3,B3,3

# Target: AgFus1
# Experiment: as above
# Procedure, shortened: as §1
row,Binder,SPOT peptide array binding signal intensity
1,B1,15.5
2,B2,106
3,B3,300

# Target: AgHof1
# Experiment: as above
# Procedure, shortened: as §1
row,Binder,SPOT peptide array binding signal intensity
1,B1,685
2,B2,15
3,B3,64.5

# Target: AgHse1
# Experiment: as above
# Procedure, shortened: as §1
row,Binder,SPOT peptide array binding signal intensity
1,B1,271
2,B2,542
3,B3,606

# Target: AgLsb1
# Experiment: as above
# Procedure, shortened: as §1
row,Binder,SPOT peptide array binding signal intensity
1,B1,1
2,B2,≤ 0
3,B3,3

# Target: AgLsb4
# Experiment: as above
# Procedure, shortened: as §1
row,Binder,SPOT peptide array binding signal intensity
1,B1,33.5
2,B2,36
3,B3,72

# Target: AgMyo5
# Experiment: as above
# Procedure, shortened: as §1
row,Binder,SPOT peptide array binding signal intensity
1,B1,≤ 0
2,B2,0.5
3,B3,2.5

# Target: AgNbp2
# Experiment: as above
# Procedure, shortened: as §1
row,Binder,SPOT peptide array binding signal intensity
1,B1,26
2,B2,590
3,B3,123

# Target: AgRvs167
# Experiment: as above
# Procedure, shortened: as §1
row,Binder,SPOT peptide array binding signal intensity
1,B1,2.67
2,B2,3.83
3,B3,0.667

# Target: AgSho1
# Experiment: as above
# Procedure, shortened: as §1
row,Binder,SPOT peptide array binding signal intensity
1,B1,274
2,B2,≤ 0
3,B3,31

# Target: AgSla1-D1-D2
# Experiment: as above
# Procedure, shortened: as §1
row,Binder,SPOT peptide array binding signal intensity
1,B1,7
2,B2,44
3,B3,178

# Target: AgSla1-D3
# Experiment: as above
# Procedure, shortened: as §1
row,Binder,SPOT peptide array binding signal intensity
1,B1,≤ 0
2,B2,2.5
3,B3,7.25

# Target: CaAbp1-D1
# Experiment: as above
# Procedure, shortened: as §1
row,Binder,SPOT peptide array binding signal intensity
1,B1,314
2,B2,1010
3,B3,887

# Target: CaAbp1-D2
# Experiment: as above
# Procedure, shortened: as §1
row,Binder,SPOT peptide array binding signal intensity
1,B1,675
2,B2,666
3,B3,550

# Target: CaBbc1
# Experiment: as above
# Procedure, shortened: as §1
row,Binder,SPOT peptide array binding signal intensity
1,B1,30.2
2,B2,156
3,B3,346

# Target: CaBem1-D1
# Experiment: as above
# Procedure, shortened: as §1
row,Binder,SPOT peptide array binding signal intensity
1,B1,≤ 0
2,B2,26
3,B3,40.5

# Target: CaBzz1-D1
# Experiment: as above
# Procedure, shortened: as §1
row,Binder,SPOT peptide array binding signal intensity
1,B1,≤ 0
2,B2,73
3,B3,134

# Target: CaBzz1-D2
# Experiment: as above
# Procedure, shortened: as §1
row,Binder,SPOT peptide array binding signal intensity
1,B1,34.5
2,B2,79.2
3,B3,174

# Target: CaCyk3
# Experiment: as above
# Procedure, shortened: as §1
row,Binder,SPOT peptide array binding signal intensity
1,B1,≤ 0
2,B2,112
3,B3,169

# Target: CaFus1
# Experiment: as above
# Procedure, shortened: as §1
row,Binder,SPOT peptide array binding signal intensity
1,B1,50.5
2,B2,178
3,B3,734

# Target: CaHof1
# Experiment: as above
# Procedure, shortened: as §1
row,Binder,SPOT peptide array binding signal intensity
1,B1,1
2,B2,0.75
3,B3,1

# Target: CaHse1
# Experiment: as above
# Procedure, shortened: as §1
row,Binder,SPOT peptide array binding signal intensity
1,B1,73
2,B2,11.8
3,B3,35.2

# Target: CaLsb1
# Experiment: as above
# Procedure, shortened: as §1
row,Binder,SPOT peptide array binding signal intensity
1,B1,≤ 0
2,B2,≤ 0
3,B3,1.5

# Target: CaLsb4
# Experiment: as above
# Procedure, shortened: as §1
row,Binder,SPOT peptide array binding signal intensity
1,B1,70
2,B2,67
3,B3,193

# Target: CaMyo5
# Experiment: as above
# Procedure, shortened: as §1
row,Binder,SPOT peptide array binding signal intensity
1,B1,≤ 0
2,B2,2.5
3,B3,2

# Target: CaNbp2
# Experiment: as above
# Procedure, shortened: as §1
row,Binder,SPOT peptide array binding signal intensity
1,B1,116
2,B3,266

# Target: CaRvs167
# Experiment: as above
# Procedure, shortened: as §1
row,Binder,SPOT peptide array binding signal intensity
1,B1,2.83
2,B3,4

# Target: CaRvs167-3
# Experiment: as above
# Procedure, shortened: as §1
row,Binder,SPOT peptide array binding signal intensity
1,B1,4.75
2,B3,79.2

# Target: CaSho1
# Experiment: as above
# Procedure, shortened: as §1
row,Binder,SPOT peptide array binding signal intensity
1,B1,89
2,B3,327

# Target: CaSla1-D1-D2
# Experiment: as above
# Procedure, shortened: as §1
row,Binder,SPOT peptide array binding signal intensity
1,B1,256
2,B3,146

# Target: CaSla1-D3
# Experiment: as above
# Procedure, shortened: as §1
row,Binder,SPOT peptide array binding signal intensity
1,B1,1.5
2,B3,≤ 0

# Target: ScAbp1
# Experiment: as above
# Procedure, shortened: as §1
row,Binder,SPOT peptide array binding signal intensity
1,B1,0.5
2,B3,50

# Target: ScBbc1
# Experiment: as above
# Procedure, shortened: as §1
row,Binder,SPOT peptide array binding signal intensity
1,B1,≤ 0
2,B3,88

# Target: ScBem1-D1
# Experiment: as above
# Procedure, shortened: as §1
row,Binder,SPOT peptide array binding signal intensity
1,B1,2
2,B3,76

# Target: ScBzz1-D1
# Experiment: as above
# Procedure, shortened: as §1
row,Binder,SPOT peptide array binding signal intensity
1,B1,≤ 0
2,B3,12

# Target: ScBzz1-D2
# Experiment: as above
# Procedure, shortened: as §1
row,Binder,SPOT peptide array binding signal intensity
1,B1,16.5
2,B3,10

# Target: ScCyk3
# Experiment: as above
# Procedure, shortened: as §1
row,Binder,SPOT peptide array binding signal intensity
1,B1,6
2,B3,204

# Target: ScFus1
# Experiment: as above
# Procedure, shortened: as §1
row,Binder,SPOT peptide array binding signal intensity
1,B1,0.5
2,B3,312

# Target: ScHof1
# Experiment: as above
# Procedure, shortened: as §1
row,Binder,SPOT peptide array binding signal intensity
1,B1,238
2,B3,2.5

# Target: ScHse1
# Experiment: as above
# Procedure, shortened: as §1
row,Binder,SPOT peptide array binding signal intensity
1,B1,216
2,B3,1040

# Target: ScLsb1
# Experiment: as above
# Procedure, shortened: as §1
row,Binder,SPOT peptide array binding signal intensity
1,B1,8
2,B3,5.25

# Target: ScLsb2
# Experiment: as above
# Procedure, shortened: as §1
row,Binder,SPOT peptide array binding signal intensity
1,B1,≤ 0
2,B3,11

# Target: ScLsb3
# Experiment: as above
# Procedure, shortened: as §1
row,Binder,SPOT peptide array binding signal intensity
1,B1,1330
2,B3,244

# Target: ScLsb4
# Experiment: as above
# Procedure, shortened: as §1
row,Binder,SPOT peptide array binding signal intensity
1,B1,5
2,B3,17

# Target: ScMyo3
# Experiment: as above
# Procedure, shortened: as §1
row,Binder,SPOT peptide array binding signal intensity
1,B1,≤ 0
2,B3,7

# Target: ScMyo5
# Experiment: as above
# Procedure, shortened: as §1
row,Binder,SPOT peptide array binding signal intensity
1,B1,≤ 0
2,B3,4.75

# Target: ScNbp2
# Experiment: as above
# Procedure, shortened: as §1
row,Binder,SPOT peptide array binding signal intensity
1,B1,62
2,B3,378

# Target: ScPex13
# Experiment: as above
# Procedure, shortened: as §1
row,Binder,SPOT peptide array binding signal intensity
1,B1,224
2,B3,1.25

# Target: ScRvs167
# Experiment: as above
# Procedure, shortened: as §1
row,Binder,SPOT peptide array binding signal intensity
1,B1,3.33
2,B3,20.3

# Target: ScSho1
# Experiment: as above
# Procedure, shortened: as §1
row,Binder,SPOT peptide array binding signal intensity
1,B1,764
2,B3,862

# Target: ScSla1-D1-D2
# Experiment: as above
# Procedure, shortened: as §1
row,Binder,SPOT peptide array binding signal intensity
1,B1,13.5
2,B3,779

# Target: ScSla1-D3
# Experiment: as above
# Procedure, shortened: as §1
row,Binder,SPOT peptide array binding signal intensity
1,B1,1.75
2,B3,15.2

# Target: SpAbp1-D1
# Experiment: as above
# Procedure, shortened: as §1
row,Binder,SPOT peptide array binding signal intensity
1,B1,386
2,B3,345

# Target: SpBbc1
# Experiment: as above
# Procedure, shortened: as §1
row,Binder,SPOT peptide array binding signal intensity
1,B1,≤ 0
2,B3,2.5

# Target: SpBzz1-D1
# Experiment: as above
# Procedure, shortened: as §1
row,Binder,SPOT peptide array binding signal intensity
1,B1,403
2,B3,184

# Target: SpBzz1-D2
# Experiment: as above
# Procedure, shortened: as §1
row,Binder,SPOT peptide array binding signal intensity
1,B1,0.75
2,B3,≤ 0
3,B4,≤ 0

# Target: SpCyk3
# Experiment: as above
# Procedure, shortened: as §1
row,Binder,SPOT peptide array binding signal intensity
1,B1,2
2,B3,4.5
3,B4,1

# Target: SpHof1
# Experiment: as above
# Procedure, shortened: as §1
row,Binder,SPOT peptide array binding signal intensity
1,B1,35
2,B3,222
3,B4,184

# Target: SpHof1-2
# Experiment: as above
# Procedure, shortened: as §1
row,Binder,SPOT peptide array binding signal intensity
1,B1,293
2,B3,5.5
3,B4,44.5

# Target: SpHof1-3
# Experiment: as above
# Procedure, shortened: as §1
row,Binder,SPOT peptide array binding signal intensity
1,B1,136
2,B3,316
3,B4,352

# Target: SpHse1
# Experiment: as above
# Procedure, shortened: as §1
row,Binder,SPOT peptide array binding signal intensity
1,B1,416
2,B3,298
3,B4,420

# Target: SpLsb1
# Experiment: as above
# Procedure, shortened: as §1
row,Binder,SPOT peptide array binding signal intensity
1,B1,≤ 0
2,B3,11.5
3,B4,4.25

# Target: SpLsb4
# Experiment: as above
# Procedure, shortened: as §1
row,Binder,SPOT peptide array binding signal intensity
1,B1,357
2,B3,292
3,B4,98

# Target: SpMyo1
# Experiment: as above
# Procedure, shortened: as §1
row,Binder,SPOT peptide array binding signal intensity
1,B1,5.5
2,B3,3
3,B4,2

# Target: SpNbp2
# Experiment: as above
# Procedure, shortened: as §1
row,Binder,SPOT peptide array binding signal intensity
1,B1,61
2,B3,1040
3,B4,348

# Target: SpPex13
# Experiment: as above
# Procedure, shortened: as §1
row,Binder,SPOT peptide array binding signal intensity
1,B1,5
2,B3,13
3,B4,17

# Target: SpRvs167
# Experiment: as above
# Procedure, shortened: as §1
row,Binder,SPOT peptide array binding signal intensity
1,B1,302
2,B3,7.33
3,B4,11.3

# Target: SpSla1-D1-D2
# Experiment: as above
# Procedure, shortened: as §1
row,Binder,SPOT peptide array binding signal intensity
1,B1,7
2,B3,1
3,B4,≤ 0

# Target: SpSla1-D3
# Experiment: as above
# Procedure, shortened: as §1
row,Binder,SPOT peptide array binding signal intensity
1,B1,≤ 0
2,B3,5
3,B4,19
